From ChEMBL document CHEMBL1157539, “Thousands of chemical starting points for antimalarial lead identification” (Nature, 2010)

Columns and labels:
Assay type in all cases: functional
Plasmodium falciparum [1] = experiment: GSK_TCMDC: Inhibition of Plasmodium falciparum 3D7 in whole red blood cells, using parasite LDH activity as an index of growth. Test compounds present at 2uM
Plasmodium falciparum [2] = experiment: GSK_TCMDC: Inhibition of Plasmodium falciparum Dd2 in whole red blood cells, using parasite LDH activity as an index of growth. Test compounds present at 2uM
HepG2 = experiment: GSK_TCMDC: Percent inhibition of human HepG2 cell line. Test compounds present at 10uM.

Compound	Inhibition (Plasmodium falciparum [1]) [%]	Inhibition (Plasmodium falciparum [2]) [%]	Inhibition (HepG2) [%]
Cl.O=c1cc(NCCCNCc2ccc(Cl)c(Cl)c2)[nH]c2ccc(C(F)(F)F)cc12	100	68	10
COc1ccc(C2CC(=O)C3=C(C2)NC(C)=C(C(=O)OC(C)C)C3c2ccccc2F)cc1OC (stereo not drawn)	100	99	14
Cc1cc(N2CCN(CC3CCCCC3)CC2)nc(Nc2ccc(Br)cc2)n1	91	16	0
COc1c(C2CCN(CCCCNC(=O)c3ccc(NC(=O)c4ccc(C#N)cc4)cc3)CC2)ccc2c1CCCC2	97	100	81
CCN1CCN(Cc2ccc(NC(=O)c3cc4ccc5cccnc5c4[nH]3)cc2)CC1	100	97	0
COc1ccc2nccc(NCC3(O)CCC(NCc4cc5c(cn4)OCCO5)CC3)c2n1.Cl (stereo not drawn)	99	23	15
NC(Cc1cccc(I)c1)C(=O)NCC1CCCO1.O=C(O)C(F)(F)F (stereo not drawn)	98	50	52
O=C(NCCCCN1CCC(c2ccc3ccccc3c2)CC1)c1ccc(NC(=O)c2ccc(Cl)cc2)cc1	100	93	24
COc1cc(NC(=O)/C=C/c2cc(F)cc(F)c2F)cc(OCCN2CCCCC2)c1.O=C(O)C(=O)O	100	80	10
CCC1(c2ccccc2)N=C(N)N(CCCc2ccccc2)C1=O (stereo not drawn)	90	96	17
Cc1cnc(C(=O)Nc2ccc3c(c2)CCCN(Cc2c[nH]c4cnccc24)C3)cn1.O=CO	92	20	0
O=C(NCc1cccc(CN2CCOCC2)c1)c1cc(Br)cc(N2CCN(c3ccncc3)CC2)c1.O=C(O)C(F)(F)F	99	29	25
COc1cccc(OC2CCN(C(=O)c3cc(C(C)(C)C)nn3Cc3ccccc3)CC2)c1	100	98	3
COc1cc(C(=O)NC2CCc3ccccc32)cc(Cl)c1OC (stereo not drawn)	85	60	12
Cc1cccc(C(=O)Nc2ccc(N3CCCN(Cc4cccc(O)c4)CC3)cc2)c1.O=C(O)C(F)(F)F	92	44	2
CCc1cc2c3c(N)nc(N)nc3ccc2n1C(CC)CC	96	12	71

Compound	Inhibition (Plasmodium falciparum [1]) [%]	Inhibition (Plasmodium falciparum [2]) [%]	Inhibition (HepG2) [%]
OC(CNCc1ccccc1OCc1ccccc1)c1cccc(I)c1 (stereo not drawn)	100	100	2
CN1CCc2cc(Br)c(O)cc2C1Cc1ccccc1Cl.Cl (stereo not drawn)	98	88	2
CN(C)c1ccc(-c2nnc(Sc3ccc(C#N)c([N+](=O)[O-])c3)n2Cc2ccco2)cc1	95	79	3
Cl.Oc1ccc(-c2ccccc2)cc1CNC1CCCCC1	95	100	24
O=C(N[C@@H](CC1CCCCC1)C(=O)NCCN1CCCCC1)c1ccc(O)c(-c2ccc(Cl)c(Cl)c2)c1	97	99	14
Cc1ccc(NC(=O)NCCCCCN2CCC(c3c[nH]c4ccccc34)CC2)cc1I	94	5	96
CCN(CC)CCCC(C)Nc1ccnc2ccc(OC)cc12.Cl.O (stereo not drawn)	100	0	7
Fc1ccc(COc2ccc(Nc3ncnc4ccc(I)cc34)cc2Cl)cc1	86	30	28
CC(C)c1nc(N2CCN(C(=S)NCc3ccccc3)CC2)c(C#N)c2c1COC(C)(C)C2	99	100	0
COc1ccccc1N=C1SC(=Cc2cn(CC(=O)N3CCCc4ccccc43)c3ccccc23)C(=O)N1C1CCCCC1	100	99	10
COc1cc2c(cc1S(=O)(=O)c1ccc(OCc3ccc(Cl)cc3)cc1)CCN(Cc1ccc(NC(C)=O)s1)CC2	89	0	3
Br.CCc1c(CCNCCCCCCNCCc2ccc([N+](=O)[O-])cc2)ccc(O)c1O	94	23	5
c1csc(-c2ccc3c(c2)CC(NCc2c[nH]c4cnccc24)C3)c1 (stereo not drawn)	100	34	9
O=c1cc(NCCCNCc2ccccc2-c2ccccc2)[nH]c2ccccc12	88	46	0
COc1cccc(Nc2nccc(NCC(O)c3ccc(C(F)(F)F)cc3)n2)c1 (stereo not drawn)	99	28	14
